This is part of a sample that, as a whole, favours compounds with a hit. Of some 83,000 tested, about 20% had one in any assay.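 For each line, cells grew in 96-well plates with the test compound present at a single concentration for 48 hours.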 Values without a mark were called inactive. Activity calls are given as the source filed them. How the source made its calls: active means growth percent below 10; inactive means the rest.
Test system: HCC-2998 colon
Experiment: NCI-60 one-dose screen, 48 h (100 = growth as untreated, 0 = no growth, -100 = all killed)
Conditions: 10 µM unless noted

Row | Structure (SMILES) | growth
1 | CN1C(=O)/C(=C\c2nc([P+](c3ccccc3)(c3ccccc3)c3ccccc3)c(N3CCOCC3)o2)SC1=S | 78%
2 | COc1ccc2c(c1)c(-c1nc(-c3c[nH]c4ccncc34)cs1)cn2C | -73.5% (active)
3 | COc1ccc(C(=O)c2cc3c(N)c(C(=O)Nc4ccc(C)cc4)sc3nc2C)cc1 | 13.9%
4 | COc1cc2nc3cc([N+](=O)[O-])ccc3c(NCCNCC(C)O)c2cc1OC (stereo not given) | -47.8% (active)
5 | Cc1sc2nc(NCCc3c[nH]c4ccc(Cl)cc34)[nH]c(=O)c2c1C | 21.5%
6 | CC/C(=C(/c1ccc(Cl)cc1)c1ccc(OCCN(C)C)cc1)c1ccc(Cl)cc1 | 46.9%
7 | CNC(=O)c1[nH]cc(-c2ccc(OC)cc2)c1-c1cc(OC)c2c(c1OC)OCO2 | 101%
8 | C=CCc1c(O)c(C(=O)/C=C/c2ccccc2)c(OC)c2ccoc12 | 50.4%
9 | COc1ccc(-c2cc(-c3ccc(Cl)cc3)c(C#N)c(=O)n2Cc2ccc(C(=O)Nc3ccccc3N)cc2)cc1 | 107%
10 | COc1ccc(/C=C/C(=O)c2cccc(OCCCCOc3cccc(C(=O)/C=C/c4ccc(OC)c(OC)c4)c3)c2)cc1OC | 116%
11 | CCOC(=O)c1ccc(NC(=O)c2nc(-c3cc(OC)c(OC)c(OC)c3)n(-c3ccc(Cl)cc3)n2)cc1 | 107%
12 | Cc1ccc(CNc2ccc3nc(CCC4CCCCC4)[nH]c3c2)cc1 | -25.2% (active)
13 | CC(=O)c1c(C)nc(SCC(=O)Nc2cccc(O)c2)n1-c1ccc(Cl)cc1 | 99.3%
14 | Cc1ccc2c(c1)=C/C(=C\c1cc(-c3ccccc3)oc1O)C(=O)N=2 | 115%
15 | O=C(CSc1nnc(-c2cnccn2)n1-c1ccccc1)c1ccc(Cl)cc1 | 108%
16 | CCC(=C(c1ccc(OCCN2CCCCC2)cc1)c1ccc(OCCN2CCCCC2)cc1)c1ccc(Cl)cc1 | -87% (active)
17 | O=C(Nc1ccc(Oc2cccc(Cl)c2)c(Cl)c1)c1cnccn1 | 50.8%
18 | CCCNc1nc2ccccc2c2c1S(=O)(=O)c1ccc(Cl)cc1C2=O | 16.2%
19 | C=CCOC(=O)Nc1cccn([C@H](Cc2ccccc2)C(=O)NCCC(C)C)c1=O | 105%
20 | N#Cc1c(-c2ccc(Cl)cc2)nc(NN2C(=O)c3ccccc3C2=O)nc1N1CCOCC1 | 111%

Row | Structure (SMILES) | growth
21 | N#Cc1nc(-c2ccc(F)cc2)oc1S(=O)(=O)N1CCCCC1 | 105%
22 | COc1ccc2cc1Oc1ccc(cc1)C[C@H]1c3c(cc4c(c3Oc3cc5c(cc3OC)CCN(C)[C@@H]5C2)OCO4)CCN1C | 59.9%
23 | C=C1C(=O)O[C@H]2[C@H]1CC/C(COC(=O)/C=C\C(=O)NCc1ccc(Cn3c(=O)sn(CCI)c3=O)cc1)=C\CC[C@@]1(C)O[C@@H]21 | 83.9%
24 | CCOC(=O)c1c(NC(=O)c2ccc(Cl)cc2)sc2c(CN(C)C)c(O)ccc12 | -71.7% (active)
25 | CSc1nc(N)c(NS(=O)(=O)c2ccc(C(C)=O)cc2)c(=O)[nH]1 | 112%
26 | COc1cc2c(c(OC)c1OC)CCC(c1cccc(C(=O)Nc3cccc(Cl)c3)c1)O2 (stereo not given) | 91%
27 | Cc1nc2sc(C(=O)Nc3cccc4ccccc34)c(N)c2cc1C(O)c1ccccc1 (stereo not given) | 5.55% (active)
28 | COc1ccc(C(=O)N2c3ccccc3Sc3ccccc32)c(OC)c1 | 12.8%
29 | Cc1nc2sc(C(=O)Nc3ccc(Br)cc3)c(N)c2cc1C(O)c1ccccc1 (stereo not given) | 76.5%
30 | CNc1nnc2n(-c3ccccc3)c(=O)c3cnn(-c4ccccc4)c3n12 | 112%
31 | [O-]/[N+](=C\c1ccc(-n2cc(Cc3ccccc3Cc3cn(-c4ccc(/C=[N+](/[O-])c5ccccc5)cc4)nn3)nn2)cc1)c1ccccc1 | 104%
32 | COc1ccc(/C=N\Nc2nc(SCCC(C)C)nc(-c3ccc(OC)cc3)c2C#N)cc1 | 82.1%
33 | COC1/C=C/OC2(C)Oc3c(C)c(O)c4c(O)c(c(/C=N/Nc5ccc([N+](=O)[O-])cc5[N+](=O)[O-])c(O)c4c3C2=O)NC(=O)C(C)=C/C=C/C(C)C(O)C(C)C(O)C(C)C(OC(C)=O)C1C (stereo not given) | -14.1% (active)
34 | COc1cc(OC)c(NC(=O)c2cc3ccccc3cc2O)cc1Cl | 61.9%
35 | CC(C)(C)[Si](C)(C)OC1[C@@H](CNC(=O)NC(=O)NC(N)=O)O[C@@H](n2cnc3c(NC(=O)Nc4ccccc4)ncnc32)[C@H]1O[Si](C)(C)C(C)(C)C (stereo not given in full) | 85.8%
36 | COc1ccc(C/C(C)=C(\c2ccc(Cl)cc2)c2ccc(OCCN3CCCCC3)cc2)cc1 | 98.5%
37 | Cc1ccc(C(=O)c2ccc(CC(=O)N/N=C/c3ccccc3O)n2C)cc1 | 92.1%
38 | CCO/C=N/C1=C(C#N)C(c2ccc(Cl)cc2)c2sc3c(F)cccc3c2O1 (stereo not given) | 84.2%
39 | CCCCNC(=O)Oc1ccc(/C(=C(/C)Cc2ccc(OC)cc2)c2ccc(OCCN(CC)CC)cc2)cc1 | 85.6%
40 | COc1cc2oc(-c3cccc(NC(=O)c4ccccc4)c3)cc(=O)c2c(OC)c1OC | 87.8%

— PubChem BioAssay (NCI)
